Source: PubChem BioAssay (NCI)
This is part of a sample that, as a whole, favours compounds with a hit. Of some 83,000 tested, about 20% had one in any assay.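 Cell lines were cultured in 96-well plates, exposed to a single compound concentration, and assessed for percent growth 48 hours later.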 Calls of active or inactive are those of the source. How the source made its calls: active means growth percent below 10; inactive means the rest.

Tests used:
Experiment in all cases: NCI-60 one-dose screen, 48 h (100 = growth as untreated, 0 = no growth, -100 = all killed)
Conditions in all cases: 10 µM unless noted
HCT-15 colon = system: HCT-15 colon
HT29 colon = system: HT29 colon
SNB-75 CNS = system: SNB-75 CNS
SNB-19 CNS = system: SNB-19 CNS
U251 CNS = system: U251 CNS
PC-3 prostate = system: PC-3 prostate
SK-MEL-5 melanoma = system: SK-MEL-5 melanoma
UACC-62 melanoma = system: UACC-62 melanoma
LOX IMVI melanoma = system: LOX IMVI melanoma
SK-MEL-28 melanoma = system: SK-MEL-28 melanoma

Measured: growth

O=C1C2C(C(=O)[N]1[Hg][c]1ccccc1)C1(Cl)C(Cl)=C(Cl)C2(Cl)C1(Cl)Cl (stereo not given)
active: HCT-15 colon -89.1% | HT29 colon -45% | SNB-75 CNS -64.1% | U251 CNS -65.9% | PC-3 prostate -57.4% | SK-MEL-5 melanoma -16.6% | UACC-62 melanoma -3.49% | LOX IMVI melanoma -82.8% | SK-MEL-28 melanoma -88.9%
inactive: SNB-19 CNS 25.9%

N#Cc1c(Br)n(C2OC(CO)C(O)C2O)c2ncnc(N)c12 (stereo not given)
inactive: HCT-15 colon 43.9% | HT29 colon 43.8% | SNB-75 CNS 76.2% | SNB-19 CNS 101% | U251 CNS 69.4% | PC-3 prostate 16.5% | SK-MEL-5 melanoma 95.9% | UACC-62 melanoma 77.9% | LOX IMVI melanoma 57.2% | SK-MEL-28 melanoma 43.7%

O=NNc1ccccn1
inactive: HCT-15 colon 40.2% | HT29 colon 34.3% | SNB-75 CNS 95.5% | SNB-19 CNS 101% | U251 CNS 80.1% | PC-3 prostate 82.9% | SK-MEL-5 melanoma 99.3% | UACC-62 melanoma 85.9% | LOX IMVI melanoma 71.1% | SK-MEL-28 melanoma 100%

C=CC1=C[C@@H]2[C@@H]3O[C@]4(CC[C@H](O4)[C@@H](C)C[C@@H](O)C3=O)C[C@H](O)C3=NCC[C@@]32CC1
active: HCT-15 colon -13.9% | HT29 colon -13.6% | SNB-75 CNS -95.8% | SNB-19 CNS -16.2% | U251 CNS -7% | PC-3 prostate -20.1% | SK-MEL-5 melanoma -90.2% | UACC-62 melanoma -68.3% | LOX IMVI melanoma -59.9% | SK-MEL-28 melanoma -59.8%

C#Cc1ccc2c(c1)C(c1ccccc1)=NCC(=O)N2C
inactive: HCT-15 colon 26.4% | HT29 colon 13.1% | SNB-75 CNS 53.9% | SNB-19 CNS 46.6% | U251 CNS 36.9% | PC-3 prostate 54.4% | SK-MEL-5 melanoma 34.7% | UACC-62 melanoma 31% | LOX IMVI melanoma 44.4% | SK-MEL-28 melanoma 59.1%

CC1=C(CN)C2=C(C)C3(CC3)[C@@](C)(O)C(=O)C2=C1
inactive: HCT-15 colon 96.4% | HT29 colon 94.5% | SNB-75 CNS 57.7% | SNB-19 CNS 83.2% | U251 CNS 84% | PC-3 prostate 88.3% | SK-MEL-5 melanoma 98.8% | UACC-62 melanoma 97% | LOX IMVI melanoma 91.6% | SK-MEL-28 melanoma 94.8%

Cc1c(O)c(CN(CCCl)CCCl)cc(CN(CCCl)CCCl)c1O
inactive: HCT-15 colon 82.7% | HT29 colon 70.8% | SNB-75 CNS 78.9% | SNB-19 CNS 99.7% | U251 CNS 81.6% | PC-3 prostate 65.8% | SK-MEL-5 melanoma 91.7% | UACC-62 melanoma 89.1% | LOX IMVI melanoma 77.4% | SK-MEL-28 melanoma 102%

C=C1[C@@H](C)[C@H]2[C@H](Cc3ccccc3)NC(=O)[C@]23[C@@H](O)/C=C/[C@@](C)(O)C(=O)[C@@H](C)C/C=C/[C@H]3[C@@H]1O
inactive: HCT-15 colon 66.1% | HT29 colon 25.3% | SNB-19 CNS 40.7% | U251 CNS 21.9% | PC-3 prostate 45.2% | SK-MEL-5 melanoma 77.6% | UACC-62 melanoma 65.6% | LOX IMVI melanoma 27.1% | SK-MEL-28 melanoma 67.1%
active: SNB-75 CNS -8.47%

CC(C)=CCC/C(C)=C/C=N\N=C(/N)N[N+](=O)[O-]
inactive: HCT-15 colon 97.6% | HT29 colon 97.6% | SNB-75 CNS 89.8% | SNB-19 CNS 99.2% | U251 CNS 93.5% | PC-3 prostate 97.6% | SK-MEL-5 melanoma 98.8% | UACC-62 melanoma 95.6% | LOX IMVI melanoma 94.8% | SK-MEL-28 melanoma 114%

COC(=O)[C@@H](C)C[C@H](Cc1ccc(F)cc1)NC(=O)c1csc([C@@H](C[C@H](C(C)C)N(C)C(=O)[C@@H](NC(=O)[C@H]2CCCCN2C)C2CC2)OC(C)=O)n1
inactive: HCT-15 colon 12.4% | SNB-75 CNS 54.3% | SNB-19 CNS 36.5% | PC-3 prostate 28.7% | UACC-62 melanoma 43.3% | LOX IMVI melanoma 23.9% | SK-MEL-28 melanoma 59%
active: HT29 colon 0.34% | U251 CNS 5.77% | SK-MEL-5 melanoma -20.7%

O=C1OCCC1Br (stereo not given)
inactive: HCT-15 colon 98.7% | HT29 colon 97.3% | SNB-75 CNS 89.9% | SNB-19 CNS 104% | U251 CNS 92.2% | PC-3 prostate 99.5% | SK-MEL-5 melanoma 103% | UACC-62 melanoma 103% | LOX IMVI melanoma 97.4% | SK-MEL-28 melanoma 99.5%

CC1=C(CNO)C2=C(C)C3(CC3)[C@@](C)(O)C(=O)C2=C1
inactive: HCT-15 colon 12.1% | HT29 colon 41.4% | UACC-62 melanoma 28.7% | LOX IMVI melanoma 52.8% | SK-MEL-28 melanoma 50.2%
active: SNB-75 CNS -58.8% | SNB-19 CNS 4.3% | U251 CNS -13.6% | PC-3 prostate 5.59% | SK-MEL-5 melanoma -67.4%

CC1=C(CCCOC(=O)CN)C2=C(C)C3(CC3)[C@@](C)(O)C(=O)C2=C1
inactive: HCT-15 colon 77.6% | HT29 colon 69.9% | SNB-75 CNS 97% | SNB-19 CNS 91.2% | U251 CNS 82.3% | PC-3 prostate 69.4% | SK-MEL-5 melanoma 92.2% | UACC-62 melanoma 90.8% | LOX IMVI melanoma 88.6% | SK-MEL-28 melanoma 115%

CC(C)=CCc1c(O)c(C(=O)CC(C)C)c(O)c2c(-c3ccccc3)cc(=O)oc12
active: SK-MEL-5 melanoma -41.3%
inactive: HCT-15 colon 30.3% | HT29 colon 66.5% | SNB-75 CNS 81.3% | SNB-19 CNS 42.1% | U251 CNS 41.3% | PC-3 prostate 19.6% | UACC-62 melanoma 12.2% | LOX IMVI melanoma 68.2% | SK-MEL-28 melanoma 39.2%

CC(=O)O[C@H](C[C@H](C(C)C)N(C)C(=O)[C@@H](NC(=O)[C@H]1CCCCN1C)C(C)(C)C)c1nc(C(=O)N[C@@H](Cc2ccccc2)C[C@H](C)C(=O)O)cs1
inactive: SNB-75 CNS 17% | SNB-19 CNS 23.4% | U251 CNS 11.1% | PC-3 prostate 25.1% | UACC-62 melanoma 26.2% | LOX IMVI melanoma 14.3% | SK-MEL-28 melanoma 52.6%
active: HCT-15 colon 5.59% | HT29 colon 1.32% | SK-MEL-5 melanoma -50.6%

Oc1ccc2c3c1OC1[C@@H](O)CC[C@@]4(O)[C@@H](C2)N(CC2CCC2)CC[C@]314 (stereo not given in full)
inactive: HCT-15 colon 99.2% | HT29 colon 98% | SNB-75 CNS 97.9% | SNB-19 CNS 109% | U251 CNS 96.8% | PC-3 prostate 94.1% | SK-MEL-5 melanoma 92.5% | UACC-62 melanoma 108% | LOX IMVI melanoma 97.3% | SK-MEL-28 melanoma 106%

c1ccc(Nc2nc(-c3ccccc3)c[se]2)cc1
inactive: HCT-15 colon 86.9% | HT29 colon 102% | SNB-75 CNS 83% | SNB-19 CNS 91.7% | U251 CNS 84.4% | PC-3 prostate 83.6% | SK-MEL-5 melanoma 89.2% | UACC-62 melanoma 78.7% | LOX IMVI melanoma 93.5% | SK-MEL-28 melanoma 98.8%

N#C[Se]Cc1cc(-c2ccccc2)n(-c2ccc(S(N)(=O)=O)cc2)n1
active: HCT-15 colon 4.73% | HT29 colon -27% | SNB-75 CNS -38.3% | SNB-19 CNS -100% | U251 CNS -61.2% | PC-3 prostate -13.1% | SK-MEL-5 melanoma -76.6% | UACC-62 melanoma -9.79% | LOX IMVI melanoma -69.4% | SK-MEL-28 melanoma -58.8%

CC1(C)N=C(N)N=C(N)N1c1cccc(CCCCc2ccc(Cl)c(S(=O)(=O)F)c2)c1
inactive: HCT-15 colon 66.6% | HT29 colon 12.5% | SNB-75 CNS 62.2% | SNB-19 CNS 45.9% | U251 CNS 35.3% | PC-3 prostate 24.1% | SK-MEL-5 melanoma 16.4% | UACC-62 melanoma 15.3% | LOX IMVI melanoma 16.5% | SK-MEL-28 melanoma 70.2%

C=C1C[C@](OC)([C@H](O)C(=O)N[C@@H](OC)[C@@H]2C[C@@H](O)C(C)(C)[C@@H](C[C@@H](COC)OC)O2)O[C@H](C)[C@@H]1C
active: HCT-15 colon -51.3% | HT29 colon -68.7% | SNB-75 CNS -100% | SNB-19 CNS -10.7% | U251 CNS -61.9% | PC-3 prostate -25.5% | SK-MEL-5 melanoma -100% | UACC-62 melanoma -92.5% | LOX IMVI melanoma -81.8% | SK-MEL-28 melanoma -100%

COc1ccc([As]=[As]c2ccc(OC)c(NCS(=O)(=O)O)c2)cc1NCS(=O)(=O)O (stereo not given)
active: HCT-15 colon -72.2% | SNB-19 CNS 0.15% | U251 CNS -43% | SK-MEL-5 melanoma 1.61% | LOX IMVI melanoma 5.45% | SK-MEL-28 melanoma 0.0807%
inactive: HT29 colon 39.8% | SNB-75 CNS 36.9% | PC-3 prostate 32.5% | UACC-62 melanoma 17%

C/C(CC(C)(C)N1CC1)=N\NC(=O)Nc1cccc2ccccc12
inactive: HCT-15 colon 60.8% | HT29 colon 38.6% | SNB-75 CNS 58.8% | SNB-19 CNS 63.5% | U251 CNS 57.3% | PC-3 prostate 64.4% | SK-MEL-5 melanoma 72.3% | UACC-62 melanoma 68.4% | LOX IMVI melanoma 46.1% | SK-MEL-28 melanoma 102%

CC12CCC(O)CC1=CCC1C2CCC2(C)C(O)CCC12 (stereo not given)
inactive: HCT-15 colon 105% | HT29 colon 101% | SNB-75 CNS 88% | SNB-19 CNS 86.7% | U251 CNS 105% | PC-3 prostate 94.1% | SK-MEL-5 melanoma 98.2% | UACC-62 melanoma 102% | LOX IMVI melanoma 99.5% | SK-MEL-28 melanoma 106%

Cc1cnc(/C=C/C(=O)O)cc1-c1cc2c(cc1C)C(C)(C)CCC2(C)C
inactive: HCT-15 colon 53.9% | HT29 colon 68.3% | SNB-75 CNS 62.5% | SNB-19 CNS 97.4% | U251 CNS 70.9% | PC-3 prostate 74.8% | SK-MEL-5 melanoma 62.8% | UACC-62 melanoma 65.8% | LOX IMVI melanoma 47.9% | SK-MEL-28 melanoma 41.5%

COc1ccc2nc(NC(=O)COc3cc(/C=C\c4cc(OC)c(OC)c(OC)c4)ccc3OC)sc2c1
inactive: HCT-15 colon 15.5% | HT29 colon 10.3% | SNB-19 CNS 31.5% | U251 CNS 20.4% | PC-3 prostate 30.4% | SK-MEL-5 melanoma 10.8% | UACC-62 melanoma 33.8% | SK-MEL-28 melanoma 43.5%
active: SNB-75 CNS -5.27% | LOX IMVI melanoma 8.81%

COc1cc(NC(C)CCCNC2CN3CCC2CC3)c2ncccc2c1 (stereo not given)
inactive: HCT-15 colon 65.8% | HT29 colon 27% | SNB-75 CNS 78.1% | SNB-19 CNS 86.5% | U251 CNS 77.7% | PC-3 prostate 55.6% | SK-MEL-5 melanoma 70% | UACC-62 melanoma 38% | LOX IMVI melanoma 76.1% | SK-MEL-28 melanoma 95.3%
